Laboratory results taken from PubChem BioAssay AID602393 (Broad Institute, 2012).
Out of some 350,000 compounds screened, about 7,000 (2%) were called active. Cut-off read from the data, not from the text of the source: active = activation above about 40%; inconclusive = no clear call, values can overlap the other calls; inactive = below that. What follows is part of a selection rich in actives, with near analogues and random picks from the rest.

Experiment: Bmi1 luciferase reporter increase in mESCs, primary screen, esBAF inhibitor project, mouse ES cells, Bmi1 luciferase knock-in, single point (AID 602393);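 note: 0% = median of the plate's neutral control wells and 100% = double that signal; a rise in the Bmi1 reporter signal indicates esBAF inhibition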
Conditions: 24 h, at 12.5 µM, hits give high values, 100% = twice the neutral-well signal

Reporter increase, active:
Cc1c(C(=O)N2CCCc3ccccc32)sc2nc(-c3ccccc3)cn12 69.3%
S=C(NCCC1=CCCCC1)Nc1ccccc1 51.5%
COc1cccc(C(=O)Nc2cc3c(cc2Br)OCCCO3)c1 82%
Cc1cccc(C(=O)Nc2ccc(Oc3cnccn3)cc2)c1 45%
O=C(NNC(=O)c1cc2c(s1)CCCC2)c1ccccc1 40.9%
Cc1cccc(NC(=O)COc2ccccc2C)n1 44.4%
CCOC(=O)c1cc(-c2sc(NC(=O)c3ccccc3)nc2C)n(-c2ccc(Br)cc2)n1 50.4%
Cc1noc(C)c1CCC(=O)N1CCCC(CO)(Cc2ccccc2)C1 (configuration not stated) 73.8%
Clc1ccccc1SCc1nc2ccccc2[nH]1 53%
Cc1ccc(-c2nc3ccc(Br)cn3c2Cc2ccccc2C(F)(F)F)cc1 58.8%
c1ccc(-c2ccc(OCCN3CCOCC3)cc2)cc1 50.5%
COc1ccccc1Nc1ncnc2c1oc1ccccc12 75.2%
CCOC(=O)c1cc2cc(C)ccc2[nH]1 70.2%

Reporter increase, inactive:
O=C(COc1ccc([N+](=O)[O-])cc1Cl)Nn1cnnc1 -5.37%
O=C(CN1C(=O)COc2ccc(Cl)cc21)Nc1ccc(N2CCOCC2)cc1 -1.03%
COC(=O)CNC(=O)c1ccccc1[N+](=O)[O-] -1.18%
C[C@H]1CN([C@@H](C)CO)C(=O)CCCn2nncc2CO[C@H]1CN(C)Cc1ccc2c(c1)OCO2 0.657%
O=C1N=C(N2CCOCC2)CS1 0.767%
C/C=C/c1ccc2c(c1)O[C@H](CN(C)C(=O)CN(C)C)[C@H](C)CN([C@@H](C)CO)S2(=O)=O 0.684%
COc1ccc(-c2cn3ccc(C)cc3n2)cc1 -61.7%
Cc1c(C(=O)OCC(=O)N2CCCC2=O)oc2ccccc12 18.9%
COc1ccc(/C=N/NC(=O)C2CC2)c(OC)c1OC -5.72%
COc1ccccc1-c1sc2ccccc2c1-c1ccc(C(C)=O)cc1 34.4%
O=C(C[C@H]1CC[C@@H](NC(=O)Cc2cccnc2)[C@H](CO)O1)Nc1ccc(-c2ccccc2)cc1 -2.77%
C[C@@H]1CCCCO[C@H](CN(C)C(=O)NC2CCCCC2)[C@H](C)CN([C@@H](C)CO)C(=O)c2cc(NC(=O)Nc3ccc(F)cc3)ccc2O1 3.4%
CN1CCc2ccccc2C1Cc1ccccc1NC(=O)c1sc2ccccc2c1Cl (configuration not stated) 51%
CC(C)(C)C1CCc2c(sc3nc(SCC(N)=O)nc(N)c23)C1 (configuration not stated) -0.656%
Cc1ccc(S(=O)(=O)NCC[C@@H]2CC[C@H](NC(=O)c3ccccn3)[C@H](CO)O2)cc1 1.61%
C[C@H](CO)N1C[C@H](C)[C@@H](CN(C)C(=O)C2CCC2)Oc2cc(C3=CCCCC3)ccc2S1(=O)=O 0.47%
CC(=O)c1c(C)[nH]c(C(=O)COC(=O)CCOc2ccc(C)cc2)c1C -8.22%
Cc1noc(C)c1S(=O)(=O)Nc1ccc2c(c1)C(=O)N([C@H](C)CO)C[C@@H](C)[C@@H](CN(C)S(=O)(=O)c1ccc(Cl)cc1)O2 6.53%
COCCNC(=O)C[C@H]1CC[C@H]2[C@H](COc3ccc(NC(=O)C4CCOCC4)cc3C(=O)N2C)O1 2.05%
CCOc1ccc(-n2c(SCC(=O)Nc3ccc(OC)cc3)nc3sc4c(c3c2=O)CCN(C)C4)cc1 1.84%
CC(OC(=O)c1c(F)cccc1F)C(=O)NCCC1=CCCCC1 (configuration not stated) -1.99%
CCC(=O)N1[C@H](C(=O)NCc2ccc(F)cc2)[C@@H](CO)[C@@H]2Cn3c(ccc(C4=CCCCC4)c3=O)[C@@H]21 -5.62%
Cc1c(CCC(=O)O)c(=O)oc2cc(OCc3ccc(Br)cc3)ccc12 14.3%
C[C@@H]1CN([C@H](C)CO)C(=O)c2cc(C#CC3(O)CCCC3)cnc2O[C@H]1CN(C)C(=O)C1CCC1 2.77%
C[C@@H]1CN([C@H](C)CO)C(=O)Cc2cc(NS(=O)(=O)c3ccc(Cl)cc3)ccc2O[C@@H]1CN(C)C -0.489%
CO[C@@H]1CN(C)C(=O)c2cc(NC(=O)C3CCCC3)ccc2OC[C@@H](C)N(Cc2ccc(F)cc2)C[C@H]1C 8.36%
Cc1ccc(S(=O)(=O)Nc2cccc3c2O[C@@H](CN(C)C(=O)Nc2ccccc2)[C@H](C)CN([C@@H](C)CO)C3=O)cc1 -4.19%
COC(=O)COc1cccc2c(=O)n(CC(=O)NCCc3ccc(OC)c(OC)c3)ccc12 8.15%
C[C@@H](NC(=O)C[C@H]1CC[C@H](NS(=O)(=O)c2cccc(F)c2)[C@H](CO)O1)c1ccccc1 -2.73%
CC(=O)N[C@@H]1C=C[C@H](CC(=O)NCC2CCCCC2)O[C@H]1CO 4.99%
C[C@@H]1CN([C@@H](C)CO)C(=O)Cc2cc(NC(=O)C3CCCCC3)ccc2O[C@H]1CN(C)C(=O)Nc1ccccc1 0.449%
COc1ccc(C2=NN(C(=O)CSc3nnnn3C)C(c3ccco3)C2)cc1 (configuration not stated) 18%
CCCC(=O)Nc1nc2ccc(NC(=O)c3c(F)c(F)c(OC)c(F)c3F)cc2s1 -33%
C[C@@H]1CN([C@H](C)CO)C(=O)c2cc(-c3cccc(C#N)c3)cnc2O[C@H]1CN(C)C(=O)C1CCC1 -9.7%
CCNC(=O)[C@@H]1[C@@H](CO)[C@@H]2Cn3c(ccc(C4=CCCC4)c3=O)[C@H]1N2Cc1ccccc1 -1.26%
COc1ccc(S(=O)(=O)N[C@@H]2CC[C@@H](CC(=O)NCCc3ccccc3)O[C@@H]2CO)cc1 3.19%
CN(Cc1ccccc1)C(=O)CSc1nc2ccccc2[nH]1 36%
COCC(=O)Nc1ccc2c(c1)C(=O)N(C)C[C@@H](OC)[C@H](C)CN(C(=O)c1ccccn1)[C@@H](C)CO2 4.23%
CCCC(=O)Nc1ccc2c(c1)OC[C@H](C)N(S(=O)(=O)c1cn(C)cn1)C[C@@H](C)[C@H](OC)CN(C)C2=O -1.9%
O=C(c1cc(-c2cccs2)on1)N1CCCCC1 -2.46%
O=C(c1ccccc1)N1CC[C@H]2[C@H](CO)Nc3ccc(-c4ccc(F)cc4)cc3[C@H]21 -5.91%
C[C@H]1CN([C@@H](C)CO)C(=O)c2cc(Br)cnc2O[C@@H]1CN(C)C(=O)c1ccccc1 -3.42%
O=C(CN1CCOCC1)NCC[C@@H]1CC[C@@H](NC(=O)Nc2ccccc2)[C@H](CO)O1 -0.967%
COc1ccc(CCNC(=O)c2c(C)nn(-c3ccccc3)c2Cl)cc1 -5.69%
